Values without a mark were called inactive. Active and inactive are the calls of the source.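 How the source made its calls, unless noted: active means mean inhibition above 46.68%, the untreated control wells mean plus 3 SD; inactive means the rest.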
Columns and labels:
[1] = biological target: Nuclear receptor coactivator 3 (Homo sapiens) (UniProt Q9Y6Q9); experiment: SRC3 coactivator transcriptional activity inhibitors, confirmation, cell-based, luminescence, quadruplicate (AID 588792;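 active means mean inhibition over 43.08%, the solvent-only control mean plus 3 SD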;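 further: 0% = DMSO treated cells and 100% = gossypol at 36 µM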); conditions: HEK293 GAL4-SRC3 luciferase reporter, at 3.6 µM, hits give high values
Chain of Nuclear receptor coactivator 3 (Homo sapiens) (Q9Y6Q9 whole entry, looked up, the tested form may be a part): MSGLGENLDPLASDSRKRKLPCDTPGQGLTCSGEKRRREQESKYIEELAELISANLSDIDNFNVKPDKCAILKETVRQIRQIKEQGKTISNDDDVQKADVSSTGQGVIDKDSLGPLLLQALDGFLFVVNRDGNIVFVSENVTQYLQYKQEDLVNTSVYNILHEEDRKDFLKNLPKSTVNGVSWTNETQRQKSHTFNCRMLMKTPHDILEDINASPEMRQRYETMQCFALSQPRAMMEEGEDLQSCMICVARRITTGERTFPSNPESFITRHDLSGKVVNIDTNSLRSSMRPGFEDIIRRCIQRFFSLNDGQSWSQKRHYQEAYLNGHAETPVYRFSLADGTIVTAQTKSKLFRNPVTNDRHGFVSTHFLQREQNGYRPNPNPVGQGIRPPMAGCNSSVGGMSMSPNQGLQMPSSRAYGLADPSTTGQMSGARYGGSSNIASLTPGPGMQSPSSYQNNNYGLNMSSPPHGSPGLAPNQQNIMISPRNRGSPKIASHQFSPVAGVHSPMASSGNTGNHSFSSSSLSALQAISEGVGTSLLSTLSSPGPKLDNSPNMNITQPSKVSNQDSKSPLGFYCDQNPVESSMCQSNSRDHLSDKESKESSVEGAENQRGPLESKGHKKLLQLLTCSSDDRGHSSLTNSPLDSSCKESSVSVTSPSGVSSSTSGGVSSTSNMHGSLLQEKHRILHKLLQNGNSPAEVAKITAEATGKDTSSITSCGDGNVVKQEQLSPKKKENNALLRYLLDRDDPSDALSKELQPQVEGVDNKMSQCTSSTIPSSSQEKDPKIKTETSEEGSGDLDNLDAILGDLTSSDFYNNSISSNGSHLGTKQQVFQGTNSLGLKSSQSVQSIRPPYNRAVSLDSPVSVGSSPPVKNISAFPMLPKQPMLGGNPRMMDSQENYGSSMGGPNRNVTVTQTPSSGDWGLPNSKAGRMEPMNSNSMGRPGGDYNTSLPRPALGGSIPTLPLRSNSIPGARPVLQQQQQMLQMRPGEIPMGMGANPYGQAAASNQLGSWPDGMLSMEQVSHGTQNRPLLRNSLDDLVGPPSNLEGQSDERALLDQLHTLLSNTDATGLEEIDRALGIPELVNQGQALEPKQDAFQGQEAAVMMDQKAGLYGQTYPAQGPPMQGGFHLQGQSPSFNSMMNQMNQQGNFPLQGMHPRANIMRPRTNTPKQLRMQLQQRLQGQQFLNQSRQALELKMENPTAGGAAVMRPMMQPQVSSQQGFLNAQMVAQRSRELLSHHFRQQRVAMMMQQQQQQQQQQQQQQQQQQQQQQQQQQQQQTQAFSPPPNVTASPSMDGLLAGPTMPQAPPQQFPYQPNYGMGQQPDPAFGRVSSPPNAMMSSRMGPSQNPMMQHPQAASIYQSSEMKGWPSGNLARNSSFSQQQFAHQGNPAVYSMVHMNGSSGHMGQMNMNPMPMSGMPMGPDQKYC

[2] = test system: transactivating tegument protein VP16 (Human herpesvirus 1), Gal4-VP16 luciferase reporter; experiment: VP16 transactivation inhibitors, counter-screen for SRC3 inhibitor project, cell-based, luminescence, high throughput (AID 588794; in the data active means inhibition above about 30%); conditions: mammalian cells, VP16-driven luciferase reporter luminescence; at 3.6 µM; hits give high values
[3] = biological target: Nuclear receptor coactivator 1 (Homo sapiens) (UniProt Q15788); experiment: SRC1 coactivator transcriptional activity inhibitors, confirmation, cell-based, luminescence, quadruplicate (AID 588820); conditions: HEK293 GAL4-SRC1 luciferase reporter, at 3.6 µM, hits give high values;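 further: 0% = DMSO wells and 100% = gossypol 36 µM treated wells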
Chain of Nuclear receptor coactivator 1 (Homo sapiens) (Q15788 whole entry, looked up, the tested form may be a part): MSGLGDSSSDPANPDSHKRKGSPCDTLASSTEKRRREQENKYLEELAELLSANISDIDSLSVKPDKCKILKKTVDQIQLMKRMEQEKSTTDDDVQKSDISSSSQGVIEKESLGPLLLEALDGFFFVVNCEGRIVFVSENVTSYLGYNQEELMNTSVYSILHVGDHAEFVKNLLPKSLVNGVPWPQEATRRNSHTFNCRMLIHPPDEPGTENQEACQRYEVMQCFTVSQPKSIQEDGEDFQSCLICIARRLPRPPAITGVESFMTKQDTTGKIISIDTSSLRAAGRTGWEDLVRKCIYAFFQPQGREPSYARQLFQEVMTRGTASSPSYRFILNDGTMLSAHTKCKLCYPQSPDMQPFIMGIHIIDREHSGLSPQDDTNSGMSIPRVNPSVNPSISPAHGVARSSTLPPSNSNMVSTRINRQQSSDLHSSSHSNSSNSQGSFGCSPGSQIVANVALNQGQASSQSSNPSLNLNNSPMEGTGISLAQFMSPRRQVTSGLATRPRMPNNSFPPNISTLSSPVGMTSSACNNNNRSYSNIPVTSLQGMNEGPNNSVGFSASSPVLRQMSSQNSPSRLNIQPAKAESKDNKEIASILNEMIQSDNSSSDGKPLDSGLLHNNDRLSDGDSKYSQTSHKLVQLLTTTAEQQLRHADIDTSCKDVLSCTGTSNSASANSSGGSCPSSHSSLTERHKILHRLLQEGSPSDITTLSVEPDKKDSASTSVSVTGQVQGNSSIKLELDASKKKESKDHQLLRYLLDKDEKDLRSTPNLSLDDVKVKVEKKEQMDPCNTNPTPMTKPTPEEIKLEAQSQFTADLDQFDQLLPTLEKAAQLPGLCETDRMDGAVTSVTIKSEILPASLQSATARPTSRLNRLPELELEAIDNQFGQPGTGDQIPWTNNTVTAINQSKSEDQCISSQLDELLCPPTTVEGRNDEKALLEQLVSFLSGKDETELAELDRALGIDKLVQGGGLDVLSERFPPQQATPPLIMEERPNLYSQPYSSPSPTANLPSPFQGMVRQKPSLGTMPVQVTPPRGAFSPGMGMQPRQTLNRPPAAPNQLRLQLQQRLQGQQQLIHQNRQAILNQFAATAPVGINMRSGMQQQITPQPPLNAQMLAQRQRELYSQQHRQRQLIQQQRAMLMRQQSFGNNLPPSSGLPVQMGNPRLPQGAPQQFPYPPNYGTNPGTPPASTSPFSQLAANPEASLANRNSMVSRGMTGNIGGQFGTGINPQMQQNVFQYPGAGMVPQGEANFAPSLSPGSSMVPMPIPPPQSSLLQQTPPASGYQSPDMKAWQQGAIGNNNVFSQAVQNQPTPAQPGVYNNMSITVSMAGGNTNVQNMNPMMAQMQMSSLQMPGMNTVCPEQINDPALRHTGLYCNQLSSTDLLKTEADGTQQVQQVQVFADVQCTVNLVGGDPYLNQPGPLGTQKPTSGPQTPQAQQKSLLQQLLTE

[4] = VP16 transactivation inhibitors, counter-screen for SRC1 inhibitor project, cell-based, luminescence, high throughput (AID 588824; in the data active means inhibition above about 25%); conditions: cell-based VP16 transactivation luciferase luminescence; at 3.6 µM; hits give high values
[5] = StAR promoter reporter inhibitors, counter-screen for LRH-1 inverse agonist project, cell-based, luminescence, high throughput (AID 651611; in the data active means inhibition above about 28%); conditions: StAR promoter luciferase reporter counterscreen, at 3.6 µM, hits give high values
[6] = biological target: Nuclear receptor subfamily 5 group A member 2 (Homo sapiens) (UniProt O00482); experiment: LRH-1 (NR5A2) inverse agonists, retest, confirmation, cell-based, luminescence (AID 651613; in the data active means inhibition above about 42%;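 further: HEK293T cells co-transfected with LRH-1 and StAR promoter luciferase reporter; 0% = vehicle wells and 100% = parental cells lacking receptor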); conditions: cell-based LRH-1 luciferase reporter, inverse agonism; at 3.6 µM; hits give high values
Chain of Nuclear receptor subfamily 5 group A member 2 (Homo sapiens) (O00482 whole entry, looked up): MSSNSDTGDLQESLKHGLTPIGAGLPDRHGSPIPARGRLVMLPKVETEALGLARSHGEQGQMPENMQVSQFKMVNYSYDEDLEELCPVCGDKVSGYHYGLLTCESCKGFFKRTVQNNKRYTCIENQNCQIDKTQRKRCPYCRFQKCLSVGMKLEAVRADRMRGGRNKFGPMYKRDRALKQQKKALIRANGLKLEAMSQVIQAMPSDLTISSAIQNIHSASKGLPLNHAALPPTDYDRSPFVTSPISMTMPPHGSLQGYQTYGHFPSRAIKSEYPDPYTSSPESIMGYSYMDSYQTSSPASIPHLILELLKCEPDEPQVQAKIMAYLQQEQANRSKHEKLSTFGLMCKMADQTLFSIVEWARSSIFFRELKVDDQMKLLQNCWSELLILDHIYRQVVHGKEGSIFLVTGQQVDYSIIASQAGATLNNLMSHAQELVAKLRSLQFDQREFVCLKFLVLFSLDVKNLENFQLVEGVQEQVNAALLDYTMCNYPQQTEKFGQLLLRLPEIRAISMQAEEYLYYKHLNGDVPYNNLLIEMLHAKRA

[7] = biological target: Steroidogenic factor 1 (Homo sapiens) (UniProt Q13285); experiment: SF1 (NR5A1) inverse agonists, counter-screen for LRH-1 inverse agonist project, cell-based, luminescence, high throughput (AID 651614; in the data active means inhibition above about 44%;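 further: cells cotransfected with StAR promoter reporter and SF1 expression vector; 0% = vehicle on cells with receptor and 100% = vehicle on cells lacking receptor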); conditions: cell-based SF1 luciferase reporter, at 3.6 µM, hits give high values
Chain of Steroidogenic factor 1 (Homo sapiens) (Q13285 whole entry, looked up, the tested form may be a part): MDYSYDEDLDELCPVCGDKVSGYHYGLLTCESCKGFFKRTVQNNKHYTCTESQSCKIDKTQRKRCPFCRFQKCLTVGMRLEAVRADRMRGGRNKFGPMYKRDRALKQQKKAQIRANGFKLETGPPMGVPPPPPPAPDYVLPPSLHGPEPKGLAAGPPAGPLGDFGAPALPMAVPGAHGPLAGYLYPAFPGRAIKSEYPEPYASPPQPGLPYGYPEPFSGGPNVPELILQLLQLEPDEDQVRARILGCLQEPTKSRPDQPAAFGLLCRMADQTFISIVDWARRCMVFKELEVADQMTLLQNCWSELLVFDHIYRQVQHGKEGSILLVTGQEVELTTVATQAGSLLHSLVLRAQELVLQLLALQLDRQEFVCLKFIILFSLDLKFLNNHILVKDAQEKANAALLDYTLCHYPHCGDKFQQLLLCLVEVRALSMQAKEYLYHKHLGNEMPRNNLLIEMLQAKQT

[8] = VP16 transactivation reporter inhibitors, counter-screen for LRH-1 inverse agonist project, cell-based, luminescence, high throughput (AID 651615; in the data active means inhibition above about 33%); conditions: Gal4-VP16 luciferase reporter cells, at 3.6 µM, hits give high values

| Structure (SMILES) | inhibition [1] | inhibition [2] | inhibition [3] | inhibition [4] | inhibition [5] | inhibition [6] | inhibition [7] | inhibition [8] |
| --- | --- | --- | --- | --- | --- | --- | --- | --- |
| O=c1[nH]c2ccccc2n1C1CCN(C(c2ccnc3ccccc23)c2nnnn2-c2ccc3c(c2)OCCO3)CC1 (stereo not given) | 8.29% | 6.76% | -26.3% | 8.7% | – | – | – | – |
| Cc1[nH]nc2ccc(-c3cncc(OC[C@@H](N)Cc4c[nH]c5ccccc45)c3)cc12 | 98.5% (active) | 97.1% (active) | 93.5% (active) | 97.3% (active) | – | – | – | – |
| O=c1[nH]c2ccccc2n1C1CCN(C(CCc2ccccc2)c2nnnn2Cc2ccccc2)CC1 (stereo not given) | 34.6% | 40.3% (active) | 12% | 36.7% (active) | – | – | – | – |
| CCC1(OC(=O)CN)C(=O)OCc2c1cc1n(c2=O)Cc2cc3ccccc3nc2-1 (stereo not given) | 94.9% (active) | 82.8% (active) | 56.9% (active) | 77.3% (active) | 84% (active) | 103% (active) | 90.9% (active) | 82% (active) |
| C/C(=N\Nc1ccccc1)c1c(O)[nH]c(=O)[nH]c1=O | 0.35% | 17.7% | -2.36% | 13.6% | – | – | – | – |
| CN(C)c1ccc(-[n+]2c(-c3ccccc3)cc(-c3ccccc3)cc2-c2ccccc2)cc1 | 84.6% (active) | 86.2% (active) | 52.3% (active) | 83.5% (active) | 79.2% (active) | 107% (active) | 91.6% (active) | 92% (active) |
| COC1CC2C=C(C)C=CC=CC(=O)NC(c3ccccc3)CC=CCCC(O)CC(=O)C2=C1O (stereo not given) | 75.1% (active) | 84% (active) | 29.9% | 84.7% (active) | 81.7% (active) | 107% (active) | 95.6% (active) | 89.8% (active) |

From PubChem BioAssay
